HCV inhibitor: HCV inhibition; Huh7.5.1 HCVcc-Cre infection, luciferase reporter, 44 h; Potency, µM (top dose mostly 41.8 µM), for inactives: at the highest dose activity change, negative = inhibition, most hits filed as inhibitors; 3.4% of 340,000 active; AID 651820; further: potency means the concentration at half of the fitted maximal effect
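1,000 cells/well; 4 h culture; + compound; + HCVcc-Cre (~0.5 moi); 44 h; luciferase substrate, RT 15 min; read 15 sec.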
Pf growth 96h: P. falciparum growth inhibition at 96 hours; P. falciparum luciferase reporter growth, 96 h; Potency, µM (series often up to 28.7 µM), for the others: top-dose activity change, negative = inhibition, actives largely listed as inhibitors; 6.9% of 320,000 active; AID 504834; further: potency means the concentration at half of the fitted maximal effect
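Plates of compound plus infected erythrocytes (2% hematocrit, 0.05% parasitemia final) incubate 96 hours, 37 C, 5% CO2. Detection reagent added; reduced luminescence from the parasites' luciferase reporter flags inhibition.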
HCMV antiviral: human cytomegalovirus inhibition. HFF cells, HCMV-luciferase reporter, 72 h; stronger effect = lower value. activity change, negative = inhibition, % at 57.5 µM. 4.5% of 410,000 active. AID 1259415; in the data active means activity change below about -60%; inconclusive means no clear call, values can overlap the other calls; inactive means above about -39%
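Two compound doses tested in HFFs infected with HCMV-luciferase, MOI 1 PFU/cell, 72 h at 37C. Lysate luminescence read with OneGlo; data normalized against buffer-only and 10uM Salinomycin inhibitor controls.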
LASV entry inh: blocks Lassa virus binding to or entry into cells; Lassa virus pseudotype entry inhibition, cell reporter; Potency, µM (series often up to 37.9 µM), without a hit: at the top dose activity change, negative = inhibition, most hits filed as inhibitors; 1.2% of 300,000 active; AID 540256; calls by dose curve; tested in HEK293 cells; further: potency means the concentration at half of the fitted maximal effect; nearly all actives have a fitted effect of over 50% in size
Marburg entry inh: blocks Marburg virus binding to or entry into cells; AID 540276; Marburg virus pseudotyped entry inhibition, cell reporter; 1.8% of 300,000 active; Potency, µM (titrated, usually from 37.8 µM), for the others: at the highest dose activity change, negative = inhibition, usual class: inhibitors; calls by dose curve; tested in HEK293 cells; further: potency means the concentration at half of the fitted maximal effect
Pf growth 48h: inhibits P. falciparum growth in the first generation, 48 h; 5.9% of 310,000 active; AID 504832; P. falciparum luciferase growth in erythrocytes, 48 h; Potency, µM (highest dose often 28.7 µM), inactives show top-dose activity change, negative = inhibition, usual class: inhibitors; further: potency means the concentration at half of the fitted maximal effect
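Compounds are pin-transferred into medium, infected erythrocytes (2% hematocrit, 0.1% parasitemia final) are added, and plates sit one parasite generation at 37 C in 5% CO2. Detection reagent is then added and luminescence measured.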
The depositor's hits bear a star; ? = inconclusive; nt = no result shown; [ ] = another dose, or the depositor's remark. The list is not random: actives were taken first. Their share in the collection is about 14%. Unless noted, the call rests on the fitted dose curve; in most records, active means well fitted inhibition curve with a large enough effect; inconclusive means small, poorly fitted or top-dose-only effect, or another doubt; inactive means no such curve, though single readings can be large or run the other way. On the % scale 0 is the no-effect control and ±100 the full control effect.

SMILES | HCV inhibitor | Pf growth 96h | HCMV antiviral | LASV entry inh | Marburg entry inh | Pf growth 48h
Cc1ccc(CC(=O)O/N=C(\N)c2ccccn2)cc1 | 6% | -15% | 117 | nt | nt | 90%
O=C(Nc1ccc(S(=O)(=O)NCCc2ccccc2)cc1)c1ccco1 | -15% | nt | ? | -18% | 12% | 4%
CCOC(=O)C1(C)C=C(Nc2ccc(O)cc2)C(=O)N1c1ccc(O)cc1 (stereo not drawn) | 4% | 10µM* | -70* | -16% | ? | 12µM*
CCC(C(=O)NCc1cc(OC)ccc1OC)n1nc(C)c2sc3ccccc3c2c1=O (stereo not drawn) | nt | nt | -18 | 8%[46.1 µM] | -7%[46.1 µM] | nt
c1csc(-c2cn3ccc4ccccc4c3n2)c1 | -29% | 105% | 160 | ? | ? | 0.26µM*
O=c1cc(O)c2c(=O)n(Cc3ccccc3)c3ccccc3c2o1 | ? | ? | ? | ? | 4%[46.1 µM] | 8.3µM*
CCn1c(-c2cc(-c3cc(C)ccc3C)nc3ccccc23)n[nH]c1=S | -1% | 2.6µM* | -2 | 7% | 0% | ?
O=C(c1cccc(NS(=O)(=O)c2cccc(C(F)(F)F)c2)c1)N1CCOCC1 | 23% | ? | -62* | -2% | 8% | 32%
CCO[C@H]1OC(C(=O)N2CCN(C)CC2)=C[C@@H](C(C)(C)C)[C@@H]1CCCO | ? | 28% | -7 | nt | nt | 29%
CCOC(=O)N1CCN(c2ccc(S(=O)(=O)N(Cc3ccccc3)Cc3ccccc3)cn2)CC1 | ? | -29% | -90* | -26% | ? | 13µM*
CCc1c(C)sc2c1CCN(C(=O)Nc1cc(Cl)c(OC)cc1OC)C2c1ccccc1 (stereo not drawn) | nt | nt | -25 | -1%[46.1 µM] | nt | nt
O=C(Nc1ccccc1)c1cc(C2CCCCN2C(=O)c2ccccc2)on1 (stereo not drawn) | nt | nt | 3 | nt | nt | nt
CCC(=O)Nc1cccc(C2=NOC3(C2)C[C@@H](C(N)=O)N(C(=O)CC(c2ccccc2)c2ccccc2)C3)c1 (stereo partly drawn) | -14% | ? | -67* | nt | nt | ?
O=S(=O)(Nc1cccc(-n2cnnn2)c1)c1ccc(F)cc1 | 5% | 26% | -24 | -20% | -2%[46.1 µM] | -23%
Cc1ccc(NC2=NCC(=O)N2C2CCCC2)cc1C | -6% | ? | 23 | 25% | -4%[46.1 µM] | 13%
NC(COCc1ccccc1)c1csc(NC(=O)Nc2cccc(C(F)(F)F)c2)n1 (stereo not drawn) | nt | nt | -100* | nt | nt | nt
COc1cc2c(cc1OC)C(C)N(C(=O)c1c(C)noc1C)CC2 (stereo not drawn) | -6% | 7% | ? | nt | nt | -18%
CN(C)CCNC(=O)/C(=C/c1ccc(-c2cccc([N+](=O)[O-])c2)o1)NC(=O)c1ccccc1 | 10µM* | ? | -22 | ? | ? | 13µM*
CC(C)N1C(=O)CC[C@@H](S(=O)(=O)c2ccccc2)[C@@H]1c1ccccc1 | nt | nt | -4 | nt | nt | nt
Cc1ccc(C)c(N2N=C(C(=O)Nc3ccccc3N3CCOCC3)CCC2=O)c1 | ? | ? | ? | -25% | ? | 12µM*
O=C(N/N=C/c1ccncc1)c1cc(Br)ccc1OCc1ccccc1 | 8.9µM* | 2.9µM* | -22 | 0% | ? | ?
COc1ccc(S(=O)(=O)N2CCCC2)cc1OC | 20% | ? | 34 | 16%[46.1 µM] | 10%[46.1 µM] | -20%
CCN(CC(=O)Nc1cccc(S(=O)(=O)N(C)c2ccccc2)c1)Cc1cccs1 | 35µM* | ? | ? | ? | ? | ?
Cc1ccc(S(=O)(=O)c2nc(-c3ccccc3)oc2SCC(=O)NCC2CCCO2)cc1 (stereo not drawn) | 10µM* | 12µM* | ? | -34%[46.1 µM] | ? | 10µM*
COc1ccc(S(=O)(=O)N2CCN(c3nc4ccccc4nc3-n3nc(C)cc3C)CC2)cc1 | 13% | 9.3µM* | nt | nt | nt | ?
SMILES | HCV inhibitor | Pf growth 96h | HCMV antiviral | LASV entry inh | Marburg entry inh | Pf growth 48h
CCc1ccc(CNCc2cccs2)cc1 | 11% | 22% | -9 | nt | 6%[46.1 µM] | 31%
C/C(=N\Nc1nncc2ccccc12)c1ccc(O)cc1 | 7.1µM* | 232% | 15 | ? | ? | 167%
Cc1nnc(NC(=O)c2nc(S(=O)(=O)Cc3ccccc3C)ncc2Cl)s1 | ? | 35% | -102* | nt | nt | -9%
CCOC(=O)N1CCN(C(=O)c2cn(C)c3ccc(S(=O)(=O)N4CCOCC4)cc3c2=O)CC1 | -15% | 12µM* | -25 | nt | nt | 9%
COc1cccc(NC(=O)Nc2cc(C)ccc2OC)c1 | -26% | 8% | ? | 3%[46.1 µM] | ? | 2%
O=C(OCc1cn([C@@H]2C[C@H](c3ccccc3)N(CC3CCCCC3)C[C@@H]2O)nn1)c1ccccc1 | nt | nt | nt | -9%[46.1 µM] | nt | nt
CCn1c2ccccc2c2cc(NC(=O)CN(C)CC(=O)Nc3ccc(N4CCOCC4)cc3)ccc21 | 11µM* | 15µM* | ? | nt | nt | -17%[1.15 µM]
COC(=O)C1=C(C)N(Cc2ccccc2)C(=NCCc2cccnc2)N[C@H]1c1ccccc1 | -1% | 15µM* | nt | nt | nt | ?
O=C(O)COc1ccccc1/C=C1\SC(=S)N(NC(=O)c2ccccc2O)C1=O | -25% | 69% | 4 | nt | nt | 34%
Cc1cc(-c2nnc3n2N=C(c2ccccc2Br)CS3)n[nH]1 | -16% | 12µM* | -38 | -6% | -28%[46.1 µM] | ?
CC(CN(C)C)CN1c2ccccc2Sc2ccccc21 (stereo not drawn) | ? | ? | ? | nt | nt | 13µM*
CC(C)(C)OC(=O)N1CCC(c2c(C(=O)NCCc3ccccc3)cnn2-c2ccc(F)cc2)CC1 | nt | nt | 6 | ? | nt | nt
C#CCOCCOCCOCCNc1nc(N2CCOCC2)nc(N2CCN(C(=O)Cn3cc(CCCN=C(N)N)nn3)CC2)n1 | 2%[8.37 µM] | ? | 11 | ? | 33% | -3%
Oc1ccc(Cl)cc1C1=Nc2ccccc2N=C(c2cccc(Br)c2)C1 | nt | nt | 55 | 7%[46.1 µM] | nt | nt
COc1ccc([C@H]2CC(=O)C=C(c3ccc(Cl)c(F)c3)C2)cc1 | ? | 19% | 43 | nt | nt | 3%
COc1ccc(NC(=O)/C=C/C(=O)O)c([N+](=O)[O-])c1 | 6% | 0% | 24 | -3% | 11%[46.1 µM] | -17%
Cc1cccc(NC(=O)CSCC(=O)Nc2ccc(S(=O)(=O)N3CCCC3)cc2)c1 | -5% | -17% | -9 | -24% | -28%[46.1 µM] | -19%
CCc1ccc(CC2S/C(=C(\C#N)C(C)=O)NC2=O)cc1 (stereo not drawn) | 2% | 2.9µM* | -90* | 5.8µM* | ? | ?
